Rows were chosen to be rich in hits. Some 3.5% of all compounds tested hit in one or more screens of this group.
C8 TRAIL sens: viability loss with TRAIL in NB7+C8 cells, primary screen, TRAIL sensitizer project, cell-based, ATPlite luminescence. inhibition (viability loss, TRAIL sensitization), % at 10 µM. 360,000 compounds, 1% hits;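 active means compounds causing at least 50% loss of cell viability in the single-dose screen, relative to plate controls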
Platelet DG rel: inhibitors of platelet dense granule secretion, primary screen, cell-based, MLPCN, human platelets. human platelet-rich plasma, SFLLRN dense granule ATP release, luminescence. inhibition, %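 (compounds screened at 7.5 µM in platelet-rich plasma)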. 300,000 compounds, 0.22% hits. AID 1663, 2009;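 active means mean replicate score, as percent of positive control, at or above 50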
TWEAK Fn14 block: inhibitors of TWEAK-Fn14 signaling, primary screen, luciferase reporter cells, uHTS; inhibition, % at 10 µM; TWEAK-stimulated Fn14 reporter cells, luciferase luminescence, 8 h; AID 1159606, 2016; 360,000 compounds, 2% hits; in the data active means inhibition above about 50%
HSP90 inh: HSP90 inhibitors, primary screen, cell lysate, luminescence. 290,000 compounds, 0.91% hits. inhibition, % at 5.6 µM. Rabbit reticulocyte lysate, luciferase refolding luminescence, 3 h;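 active means inhibition above the screen-wide mean plus 3 SD, computed separately per campaign, cut at about 16% in these data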;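 further: 0% = DMSO wells and 100% = 60 µM geldanamycin wells; inhibitors lower the luminescence because luciferase stays unfolded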
PPC-1+TRAIL kill: compounds killing PPC-1 cancer cells with TRAIL present, primary screen, TRAIL potentiator project, ATPLite luminescence, uHTS; AID 1443, 2008; 220,000 compounds, 0.41% hits; cell killing (% activity), % at 4 µM or 5 µM; PPC-1 cells + TRAIL, ATPLite viability luminescence;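 active means cell killing above 50% in the first pass at 4 µM, then a duplicate retest at 5 µM averaging 50% or more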;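 further: plate controls were cells with TRAIL plus DMSO for no effect and medium-only wells lacking cells for full effect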
TROY NFkB inh: inhibitors of TROY-driven NF-kB signaling, primary screen, Q293 LMP1-TROYcd cells, NF-kB luciferase, uHTS. 360,000 compounds, 0.98% hits. Q293 LMP1-TROYcd NF-kB luciferase reporter, 4 h. inhibition, % at 10 µM;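 active means compounds whose plate-normalised and pattern-corrected inhibition of the luciferase reporter signal at the single screening dose is 50% or more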
HSP90 inh confirm: HSP90 inhibitors, confirmation, cell lysate, luminescence | shares compounds with HSP90 inh | rabbit reticulocyte lysate, luciferase refolding luminescence, 3 h | inhibition, % at 5.9 µM | 2,300 compounds, 64% hits | AID 1846, 2009; in the data active means inhibition above about 18%;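 further: 0% = vehicle wells and 100% = reference inhibitor wells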
luciferase ctr: firefly luciferase inhibitors, HSP90 counter-screen, confirmation, artefact control for HSP90 inhibitor project, biochemical, luminescence, triplicate. inhibition, % at 5.9 µM. purified native firefly luciferase. shares compounds with HSP90 inh. 2,300 compounds, 48% hits;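 active means inhibition above the mean inhibition of all tested sample wells plus 3 SD, cut at about 10% in these data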;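 further: 0% = DMSO with luciferase and 100% = wells lacking luciferase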
Target sequence (P08659 whole entry, looked up): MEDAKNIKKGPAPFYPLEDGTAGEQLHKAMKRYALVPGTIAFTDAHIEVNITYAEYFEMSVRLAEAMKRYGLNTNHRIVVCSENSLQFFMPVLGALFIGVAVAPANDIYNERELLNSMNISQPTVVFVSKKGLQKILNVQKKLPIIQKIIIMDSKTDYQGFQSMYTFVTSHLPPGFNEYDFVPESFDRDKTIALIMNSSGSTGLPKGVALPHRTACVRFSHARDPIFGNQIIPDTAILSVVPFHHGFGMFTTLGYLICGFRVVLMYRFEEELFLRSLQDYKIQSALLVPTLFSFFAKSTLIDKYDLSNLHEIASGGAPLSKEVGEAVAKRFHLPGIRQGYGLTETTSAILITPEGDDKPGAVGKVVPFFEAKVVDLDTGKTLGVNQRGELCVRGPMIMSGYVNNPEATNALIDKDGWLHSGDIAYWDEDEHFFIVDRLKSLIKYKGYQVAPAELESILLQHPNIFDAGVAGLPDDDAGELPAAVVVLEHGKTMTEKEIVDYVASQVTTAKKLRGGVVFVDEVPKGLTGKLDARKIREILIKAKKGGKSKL
* marks the source's active call; other numbers are inactive results; x = not tested or not shown.

SMILES | C8 TRAIL sens | Platelet DG rel | TWEAK Fn14 block | HSP90 inh | PPC-1+TRAIL kill | TROY NFkB inh | HSP90 inh confirm | luciferase ctr
Cc1nc2ccc(Cl)cn2c1[N+](=O)[O-] | -8.9 | x | 5.3 | x | x | -10.9 | x | x
O=C(NC(=O)c1ccccc1)Nc1ccccn1 | 88.8* | 81.6* | 94.8* | 74.1* | x | 72.9* | 93.0* | 85.6*
Cc1cc(C(=O)CSc2nnc3ccccn23)c(C)n1-c1ccccc1 | 52.6* | 5.5 | 101.0* | 61.8* | 32.9 | 79.2* | 86.4* | 78.8*
CCOc1ccc(Nc2nc(N)c3ccccc3n2)cc1 | 86.1* | 90.5* | 91.6* | 59.7* | x | 61.2* | 74.2* | 61.0*
Cn1ccc(C(=O)Nc2ccc3c(c2)OCCO3)n1 | 39.4 | 26.2 | 33.1 | 12.3 | x | -32.9 | x | x
Cc1cc(N)n2nc(C)c(-c3ccc(Cl)cc3)c2n1 | -12.6 | -9.8 | 7.9 | 0.6 | 16.6 | -9.3 | x | x
O=C(O)/C(=C\c1ccc(-c2ccccc2[N+](=O)[O-])o1)c1ccccc1 | -3.1 | -8.5 | 3.7 | 33.5* | x | -36.9 | -4.9 | -9.2
C(#Cc1ccc2c(c1)COc1c3ccccc3nn1-2)c1ccccc1 | -7.0 | -1.0 | -33.1 | x | x | -54.3 | x | x
O=C(NCCCN1CCCC1=O)c1cc(-c2ccc3c(c2)OCO3)nc2ccccc12 | 36.5 | -0.2 | -11.7 | 0.6 | 33.2 | 3.6 | x | x
Cc1cc(Br)cn2c(Cc3ccccc3)c(-c3ccc(C#N)cc3)nc12 | 3.9 | x | 11.8 | x | x | 4.1 | x | x
Cc1ccc(C(=O)NC2=NCCS2)cc1 | x | 6.9 | x | 11.6 | -1.5 | x | x | x
CCCCOC(=O)CSc1nc(N)c(C#N)c(-c2ccc(OC)cc2)c1C#N | 1.2 | 9.9 | 16.9 | 24.6* | 8.2 | 0.2 | 4.6 | -6.1
Cc1cc(N2CCN(C(=O)c3ccco3)CC2)c2ccccc2n1 | -3.8 | 1.8 | 7.3 | 1.6 | -6.9 | -11.7 | x | x
N=c1oc2ccccc2cc1C(=O)NC1CCCCCC1 | 22.3 | 5.2 | 36.3 | 15.6 | x | 20.3 | x | x
CCNc1ccc(C(=O)O)cc1N | -1.0 | 0.5 | 15.7 | 54.7* | 6.4 | -6.0 | 2.4 | -5.8
CC(=O)Nc1ccc(NC(=O)Cc2ccc(S(=O)(=O)N3CCCCC3)cc2)cc1 | -3.4 | x | -21.5 | x | x | -2.3 | x | x
O=S(=O)(c1ccccc1)c1cc(O)ccc1O | 5.2 | -0.7 | 14.6 | 0.8 | -15.7 | -2.6 | x | x
COC(=O)c1ccc(COc2ccc(C(C)(C)C)cc2)o1 | 4.1 | -1.4 | -18.0 | 29.4* | x | -37.1 | 34.6* | -19.5
COc1ccc(NC(=O)N2CCc3ccccc32)cc1 | 56.5* | 53.3* | 46.0 | 18.8* | 14.3 | -5.8 | 37.0* | 23.3*
CCN(C[C@H]1N[C@@](C)(C(=O)OC)[C@H]2C(=O)N(C)C(=O)[C@@H]12)S(=O)(=O)c1ccc(C)cc1 | -2.5 | x | -12.8 | x | x | 0.7 | x | x
c1ccc(-c2nnsc2-c2ncc[nH]2)cc1 | -15.4 | 4.6 | -4.1 | -0.7 | -3.2 | -3.5 | x | x
COCC(C)n1c(SCC(=O)NC(=O)NC2CCCC2)nc2ccccc2c1=O (stereo not drawn) | 1.4 | x | 15.7 | x | x | 7.0 | x | x
Cc1cccc(NC(=O)CCNC(=O)c2ccc(Br)cc2)c1 | 14.8 | -5.1 | -16.4 | 6.0 | x | -37.2 | x | x
O=C(Nc1ccccc1)C1Cc2c(-c3cccc(F)c3)ccnc2O1 (stereo not drawn) | -7.6 | x | -13.7 | x | x | 8.7 | x | x
O=C(c1ccco1)N(Cc1cccnc1)C(c1ccccc1)c1nc2ccccc2[nH]1 (stereo not drawn) | -10.2 | x | -2.8 | x | x | -42.1 | x | x
SMILES | C8 TRAIL sens | Platelet DG rel | TWEAK Fn14 block | HSP90 inh | PPC-1+TRAIL kill | TROY NFkB inh | HSP90 inh confirm | luciferase ctr
O=C1/C(=C/N(C(=O)c2ccco2)c2ccc(Br)cc2)Sc2ccccc21 | 56.9* | 16.1 | 86.8* | 17.4* | 15.2 | 65.1* | 57.2* | 60.7*
COc1ccccc1Nc1nn2c(=O)c3ccc(C(=O)NCc4cccnc4)cc3nc2s1 | 3.5 | -0.1 | -14.8 | 20.1* | x | 0.9 | 37.8* | -1.8
O=C(O)c1ccc(COc2ccc3ccccc3c2)o1 | -6.8 | -1.7 | 28.3 | 67.4* | 7.9 | -35.4 | 74.8* | 30.4*
CCOc1c(OC(C)=O)ccc(/C=C/c2ccc3cccc(OC(C)=O)c3n2)c1[N+](=O)[O-] | 11.9 | 9.0 | -15.7 | -5.3 | 9.2 | -59.1 | x | x
Nc1ccc(-c2nc3cc([N+](=O)[O-])ccc3o2)cc1 | 31.9 | -2.6 | -18.9 | 5.7 | 23.4 | -29.6 | x | x
CC(C)Cc1ccc(S(=O)(=O)Nc2ccccn2)cc1 | 15.7 | -1.8 | -10.7 | -8.4 | 19.7 | 10.0 | x | x
CCn1c(C)cc(/C=C2\NC(=O)N(CC(=O)Nc3cccc(C)c3)C2=O)c1C | -20.2 | 6.4 | -17.3 | 4.1 | -0.5 | 0.6 | x | x
CCn1c(C)cc(/C=C2/NC(=O)N(c3ccccc3)C2=O)c1C | -1.3 | -0.4 | 73.7* | 30.9* | 16.8 | 74.5* | 6.7 | -16.1
O=c1cc(-c2cccc([N+](=O)[O-])c2)[nH][nH]1 | -0.1 | 0.3 | -1.0 | 23.8* | 21.4 | 5.8 | 0.4 | -3.0
Fc1ccc(N=C2NN=C(c3cc(F)ccc3F)CS2)cc1 | 14.6 | x | -26.3 | -1.0 | 10.5 | -114.8 | x | x
COc1cccc(N=c2oc3ccccc3cc2-c2nc3ccccc3[nH]2)c1 | 37.9 | 4.1 | 74.6* | 24.1* | 44.1 | 1.5 | -1.7 | -12.9
CCOC(=O)C(C)Sc1nnc(NC(=O)c2ccc3c(c2)OCO3)s1 (stereo not drawn) | 16.5 | 6.0 | 3.4 | 4.4 | 12.3 | 13.6 | x | x
COc1ccc2c(c1)Cc1sc(NC(C)=O)nc1-2 | -1.4 | 6.3 | -16.1 | 31.8* | -8.7 | -20.4 | 1.9 | -10.1
C/C(=N\Nc1ccc(Cl)c(C(=O)O)c1)c1ccccn1 | -9.4 | -0.5 | -3.8 | 39.6* | 4.0 | -67.4 | 2.7 | -14.3
CCc1cc(C(=O)Nc2ncccc2O)sc1C | 30.5 | -2.5 | 45.1 | 43.1* | x | 27.6 | 52.9* | 42.7*
O=C(Nc1ccccc1)c1ccn[nH]1 | -12.9 | 11.3 | -19.8 | 1.2 | 43.1 | -22.8 | x | x
CN1C(=O)S/C(=C/c2ccc(OCc3cccc(C(=O)O)c3)cc2)C1=O | 13.8 | -0.2 | -4.1 | 46.5* | x | -43.5 | 50.2* | -3.3
